Measurements reported in PubChem BioAssay AID952 (NMMLSC, 2007).
About 45 (0.02%) of roughly 190,000 compounds were called active. No stated cut-off is given here; in the data, active means inhibition above about 40%. Only a sample is shown.

target: Bcl-2-like protein 2 (Homo sapiens) (UniProt Q92843); assay: Bcl-W/Bim complex disruptors – biochemical, multiplexed, bead-based flow cytometry, primary screen (AID 952); details: Bim peptide-Bcl-W binding, at 10 µM, active compounds read high;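 further: 0% = bound tracer without compound and 100% = peptide blocker; higher means less fluorescent Bim peptide bound to Bcl-W beads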
Sequence (Q92843 whole entry, looked up): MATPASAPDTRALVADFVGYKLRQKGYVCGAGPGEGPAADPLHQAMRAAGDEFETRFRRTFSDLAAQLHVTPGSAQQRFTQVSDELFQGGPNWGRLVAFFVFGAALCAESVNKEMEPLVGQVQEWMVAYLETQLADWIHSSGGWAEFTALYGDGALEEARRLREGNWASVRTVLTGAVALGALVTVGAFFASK

inhibition, inactive:
CNC(=O)/C(C#N)=C/c1c(F)cccc1Cl -2%, CCn1ncc(CNC(=O)C2(C)CC2(Br)Br)c1C (configuration not stated) -4%, Cc1ccc(N(C(=O)C(F)(F)F)C(C(=O)NC2CCCCC2)c2ccncc2)cc1C (configuration not stated) -1%, N#Cc1cccc(Nc2c3c(nc4ccccc24)CCCC3)c1 4%, COc1ccc(Cl)cc1NC(=O)CN(C)Cc1ccc(OC)c(OC)c1 -4%, NC(=O)CC[C@@H]1NC(=O)[C@H](CO)NC(=O)c2cc([N+](=O)[O-])cc(I)c2NCC[C@@H](C(N)=O)NC1=O 0%, O=C(/C=C/c1ccc(N2CCOCC2)cc1)c1ccccc1 -4%, CCCC(C)C(=O)OCC(=O)Nc1c(Br)cc(C)cc1Br (configuration not stated) 0%, O=S(=O)(c1ccc(F)cc1)N1CCN(C(=S)NC2CCCC2)CC1 0%, COc1cc2c(cc1NC(=O)COC(=O)/C=C/c1ccccc1)oc1ccccc12 -7%, Cc1ccc(N(C(=O)c2sc(C)nc2C)C(C(=O)NC(C)(C)C)c2ccncc2)cc1 (configuration not stated) -1%, COc1ccc(C(=O)CSc2nnc(NC(=O)C3CC(=O)N(c4cccc(OC)c4)C3)s2)cc1 (configuration not stated) -2%, O=C(Nn1c(-c2ccc(Cl)cc2)nc2ccccc2c1=O)c1cccnc1Cl 10%, Cc1cc(OCCCN2CCN(Cc3ccccc3)CC2)ccc1[N+](=O)[O-] 0%, COc1ccc(Nc2ncc(F)c(N3CCOCC3)n2)cc1 -1%, CCCCCOc1ccc(/C=C/C(=O)NCCc2nc3ccccc3[nH]2)cc1OC -7%, CCCC/C(C)=N/NC(=O)NC1CCCCC1 -3%, COc1ccnc(Oc2ccccc2)c1-c1ncn[nH]1 -1%, N=c1n(CCc2ccccc2)c2ccccc2n1Cc1ccccc1F -6%, COc1ccccc1NC(=S)N1CCN(C(c2ccccc2)c2ccccc2)CC1 1%, O=C(c1ccncc1)N1CCN(c2ccc3ccccc3n2)CC1 0%, Cc1ccc(C(=O)Oc2coc(CSc3nnc(NC(=O)c4cccs4)s3)cc2=O)cc1C -6%, COc1ccc(NC(=O)C(=O)NCC(=O)Nc2cccc(C(F)(F)F)c2)cc1 1%, CCN(CC)C(=O)CS(=O)CC(=O)Nc1cc(OCCOC)c(Cl)cc1Cl (configuration not stated) -1%, Brc1cc(/C=N/n2cnnc2)oc1Br -2%, CCc1ccc(CN(C)C(=O)CCc2nnc(-c3ccc(-c4ccccc4)cc3)o2)nc1 1%, CC(C)N(Cc1ccccc1)C(=O)COC(=O)c1cnccn1 -1%
